Where “and” joins values, the source holds several entries; their conditions need not be identical. Equal entries are not always repeated. Results filed as inconclusive are left out. Where a structure was tested more than once in an assay, its records may differ in their call. Calls of active or inactive are those of the source. How the source made its calls, unless noted: active means hit-call score of the fitted dose curve at least 0.9, where 1 is the maximum; inactive means score below 0.9.
What was measured:
[1] = UKN2_HCS_IMR90_cell_viability: Viability Assessment in the University of Konstanz (UKN) Leist Lab Neural Crest Cell Migration Assay in human induced IMR90 Pluripotent Stem Cells (UKN2) (AID 2284233);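 further: cells exposed to compound for 24 h after a 24 h migration phase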
Method in brief: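 After calcein-AM/Hoechst staining, viability is quantified by high-content fluorescence imaging, relative to DMSO, in iPSC (IMR90)-derived neural crest cells. Exposure lasts 24 h, starting after a 24 h migration period on PLO/laminin/fibronectin coating.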

[2] = CCTE_Mundy_HCI_Cortical_NOG_NeuronCount: CCTE's Neurite Outgrowth Assay in rat cortical cells for Neuron Count, Mundy Lab (AID 2284236; active means hit-call score of the fitted dose curve at least 0.9, where 1 is the maximum;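 further: neurons counted by imaging betaIII-tubulin and Hoechst stained cortical cells; cells exposed to compound for about 48 hours before fixation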)
Method in brief: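 Read-out: neuron number by high-content imaging of betaIII-tubulin (Alexa Fluor-488) and Hoechst-labelled rat primary cortical cells.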

[3] = CCTE_Mundy_HCI_Cortical_NOG_BPCount: CCTE's Neurite Outgrowth Assay in rat cortical cells for Branch Point Count, Mundy Lab (AID 2284237);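 on AC50: branch points counted about two days after chemical exposure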
Method in brief: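 Measured 50.33 h after dosing, this morphology endpoint uses rat primary cortical cultures labelled for betaIII-tubulin. Branch points are quantified by high-content imaging, with DMSO as negative control and baseline.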

[4] = CCTE_Mundy_HCI_hNP1_Casp3_7: CCTE's Caspase-Glo 3/7 Assay in human neuroprogenitor cells for Apoptosis, Mundy Lab (AID 2284240)
Method in brief: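 Apoptosis is scored by activated caspase-3/7 luminescence in WA09-derived neural progenitor cells, measured 26.5 h after chemical dosing. Values represent gain of signal relative to DMSO vehicle.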

[5] = CCTE_Mundy_HCI_hNP1_CellTiter: CCTE's Cell Titer-Glo 2 Assay in human neuroprogenitor cells for Viability, Mundy Lab (AID 2284241; active means hit-call score of the fitted dose curve at least 0.9, where 1 is the maximum;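 on AC50: a hit is a drop in ATP luminescence versus DMSO meaning reduced viability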)
Method in brief: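 Human neural progenitor cells (hNP1, WA09-derived) were plated on poly-L-ornithine/laminin and grown 40 to 44 hours at 37 °C, 5% CO2 before chemical addition. Twenty-four hours later, ATP was measured by CellTiter-Glo luminescence; loss of signal versus DMSO indicates reduced viability.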

[6] = CCTE_Mundy_HCI_Cortical_Synap_Neur_Matur_NeuronCount: CCTE's Synaptogenesis and Neurite Maturation Assay in rat cortical cells for Neuron Count, Mundy Lab (AID 2284242; active means hit-call score of the fitted dose curve at least 0.9, where 1 is the maximum;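 on AC50: neuron number from Hoechst nuclei and MAP2 staining by high-content imaging; hits reduce neuron count versus DMSO baseline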)
Method in brief: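 Rat cortical cultures; AraC DIV 5; chemical dosing + media change DIV 7 to DIV 12 (288.33 h readout). Fix, Hoechst, anti-MAP2/anti-synaptophysin immunostain; HCI neuron count vs DMSO baseline.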

[7] = UKN4_HCS_LUHMES_cell_viability: Viability Assessment in the University of Konstanz (UKN) Leist Lab Neurite Outgrowth Assay in human LUHMES cells (UKN4) (AID 2284232)
Method in brief: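 Day-2 differentiated LUHMES, 30000 cells/well, dosed ~30 min–2 h post-seeding; 24 h treatment incl. staining; Hoechst H-33342 + calcein-AM at 23.5 h; HCS imaging; DMSO-normalized, bidirectional fit.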

[8] = BSK_BT_Bcell_Proliferation: Viability Assessment in the BioMAP Diversity Plus: BT Assay for B cell Proliferation (AID 2284227); settings: primary human B cells with PBMC
Method in brief: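 Human B cell/PBMC co-culture; test chemical added; 72 h; TCA fix (10%), 0.1% SRB stain, A560 for total protein as a proliferation read-out; positive-direction fit vs DMSO baseline.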

[9] = read-out: Interleukin 6 (IL6), IL6 (gene 3569); experiment: BSK_BT_xIL6: BioMAP Diversity Plus: BT Assay for Interleukin 6 (IL6) Biomarker Activity (AID 2284228); settings: primary human B cells with PBMC
Method in brief: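 B cells and peripheral blood mononuclear cells (human primary co-culture) were dosed with chemical, and after 24 h IL-6 released into the medium was measured by Luminex xMAP. Responses were analysed as gain of signal over DMSO control.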

[10] = read-out: Interleukin 17A (IL17A), IL17A (gene 3605); experiment: BSK_BT_xIL17A: BioMAP Diversity Plus: BT Assay for Interleukin 17A (IL17A) Biomarker Activity (AID 2284229); settings: primary human B cells with PBMC
Method in brief: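 Secreted IL-17A was the measured endpoint, read by Luminex xMAP multiplex in supernatants of a human B cell/PBMC co-culture harvested 24 h after chemical dosing. Signal increase relative to DMSO defined activity.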

[11] = read-out: Tumor necrosis factor (Homo sapiens) (UniProt P01375); experiment: BSK_BT_xTNFa: BioMAP Diversity Plus: BT Assay for Tumor necrosis factor alpha (TNF-alpha) Biomarker Activity (AID 2284230); settings: primary human B cells with PBMC
Method in brief: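 Read-out: Luminex xMAP quantitation of secreted TNF-alpha from a B cell/PBMC co-culture 24 h after compound addition. Signal analysed relative to DMSO vehicle, positive fitting direction.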

[12] = read-out: Vascular cell adhesion molecule 1 (VCAM1), VCAM1 (gene 7412); experiment: BSK_MyoF_VCAM1: BioMAP Diversity Plus: MyoF Assay for Vascular cell adhesion molecule 1 (VCAM1) Biomarker Activity (AID 2284231); settings: primary human lung fibroblasts
Method in brief: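 ELISA read-out of VCAM-1 on human lung fibroblasts 24 h after chemical treatment, with positive-direction curve fitting relative to DMSO controls. Parallel cultures were stained with sulforhodamine B for total protein to flag overt cytotoxicity.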

[13] = read-out: Collagen I, COL1A1 (gene 1277); experiment: BSK_MyoF_CollagenI: BioMAP Diversity Plus: MyoF Assay for Collagen I Biomarker Activity (AID 2284238); settings: primary human lung fibroblasts
Method in brief: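 Lung fibroblasts (human primary) dosed, 24 h; Collagen I by ELISA; positive-direction fit vs DMSO control. Parallel SRB total-protein staining (0.1% SRB, 10% TCA fixation, 560 nm) flags overt cytotoxicity.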

[14] = read-out: Collagen III, COL3A1 (gene 1281); experiment: BSK_MyoF_CollagenIII: BioMAP Diversity Plus: MyoF Assay for Collagen III Biomarker Activity (AID 2284239); settings: primary human lung fibroblasts
Method in brief: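 ELISA read-out of collagen III from human lung fibroblasts after 24 h of chemical treatment. The DMSO control served as negative control and baseline, with values fitted in the positive direction.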

[15] = read-out: Interleukin 17F (IL17F), IL17F (gene 112744); experiment: BSK_BT_xIL17F: BioMAP Diversity Plus: BT Assay for Interleukin 17F (IL17F) Biomarker Activity (AID 2284243); settings: primary human B cells with PBMC
Method in brief: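 Compound was added to co-cultures of human B cells and PBMC. After 24 hours, IL-17F released into the medium was measured with LumineX xMAP technology. Responses were then fitted upward relative to DMSO.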

[16] = read-out: Actin alpha 1 (ACTA1), ACTA1 (gene 58); experiment: BSK_MyoF_ACTA1: BioMAP Diversity Plus: MyoF Assay for Actin alpha 1 (ACTA1) Biomarker Activity (AID 2284244); settings: primary human lung fibroblasts
Method in brief: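 ELISA read-out of a-SMA in primary human lung fibroblast cultures, 24 h post-dosing. Activity scored in the positive direction versus DMSO baseline.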

[17] = read-out: Interleukin 2 (IL2), IL2 (gene 3558); experiment: BSK_BT_xIL2: BioMAP Diversity Plus: BT Assay for Interleukin 2 (IL2) Biomarker Activity (AID 2284245); settings: primary human B cells with PBMC
Method in brief: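 Readout: supernatant IL-2 via Luminex xMAP after 24 h chemical dosing of a B cell/PBMC primary human co-culture. DMSO serves as negative control and baseline; increases in signal were fitted.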

[18] = read-out: Basic fibroblast growth factor (bFGF), FGF2 (gene 2247); experiment: BSK_MyoF_bFGF: BioMAP Diversity Plus: MyoF Assay for Basic fibroblast growth factor (bFGF) Biomarker Activity (AID 2284246); settings: primary human lung fibroblasts
Method in brief: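 Primary human lung fibroblast culture, 24 h compound exposure; ELISA read-out of bFGF. Positive-direction fit vs DMSO baseline. Cytotoxicity: SRB stain (0.1% SRB, 10% TCA fixation, 560 nm) in parallel wells.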

[19] = TAMU_HCS_1.5hr_SingleDonor1434_Cytotoxicity: Cytotoxicity Assessment using High-content Screening (HCS) Fluorescent Imaging for the Texas A&M University (TAMU) 1.5-hr Human Induced Pluripotent Stem Cell (iPSC)-derived Cardiotoxicity Assay (AID 2284234; active means hit-call score of the fitted dose curve at least 0.9, where 1 is the maximum)
Method in brief: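 Nuclear counts from Hoechst 33342 imaging define cytotoxicity here, with EC10 (10% cell-count loss relative to DMSO) as point of departure. iPSC cardiomyocytes received 0.2-100 uM test chemical in 0.5% DMSO for 1.5 h at 37 C.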

[20] = TAMU_PeakParms_SingleDonor1434_QT: Texas A&M University (TAMU) 1.5-hr Human Induced Pluripotent Stem Cell (iPSC)-derived Cardiomyocytes Calcium (Ca+2) Flux Assay for Cardiotoxicity: QT (decay-rise ratio) (AID 2284235; active means hit-call score of the fitted dose curve at least 0.9, where 1 is the maximum)
Method in brief: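 Decay/rise ratio of calcium-flux fluorescence scored after 90 min exposure (37C) of donor 1434 iPSC cardiomyocytes to 0.2–100 uM (0.5% DMSO). Beat-cessation and severe-notch points removed; POD is EC05, a 5% rise over DMSO.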

Measured: AC50

Chain of Tumor necrosis factor (Homo sapiens) (P01375 whole entry, looked up): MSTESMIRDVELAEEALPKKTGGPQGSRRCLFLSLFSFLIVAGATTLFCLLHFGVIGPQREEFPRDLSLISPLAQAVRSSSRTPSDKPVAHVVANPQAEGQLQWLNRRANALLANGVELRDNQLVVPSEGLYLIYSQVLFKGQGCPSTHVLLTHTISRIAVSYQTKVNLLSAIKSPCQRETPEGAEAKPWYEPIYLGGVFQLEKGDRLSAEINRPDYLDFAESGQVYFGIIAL

COP(=O)(OC)OC=C(Cl)Cl
active: [3] 70 µM | [6] 81.4 µM
inactive: [1] | [2] | [3] | [4] | [5]

CC(C)N(C(=O)COc1nnc(C(F)(F)F)s1)c1ccc(F)cc1
inactive: [7] | [1] | [2] | [3] | [4] | [5]

CC1(c2ccc(Oc3ccccc3)cc2)OC(=O)N(Nc2ccccc2)C1=O (stereo not drawn)
active: [2] 23.8 µM | [3] 50 µM | [5] 10.9 µM | [6] 10.9 µM
inactive: [1] | [4]

O=[N+]([O-])/N=C1\NCCN1Cc1ccc(Cl)nc1
inactive: [7] | [1] | [3] | [4] | [5]

CCC(C)(C)C(=O)OC1=C(c2ccc(Cl)cc2Cl)C(=O)OC12CCCCC2
inactive: [7] | [3] | [4] | [5] | [6]

CNC(=O)CSP(=S)(OC)OC
active: [6] 50 µM
inactive: [3] | [4] | [5] | [6]

CC[C@H](C)[C@H]1O[C@]2(C=C[C@@H]1C)C[C@@H]1C[C@@H](C/C=C(\C)[C@@H](O[C@H]3C[C@H](OC)[C@@H](O[C@H]4C[C@H](OC)[C@@H](O)[C@H](C)O4)[C@H](C)O3)[C@@H](C)/C=C/C=C3\CO[C@@H]4[C@H](O)C(C)=C[C@@H](C(=O)O1)[C@]34O)O2 (tested in a mixture with another compound)
active: [1] 7.09 µM | [2] 13.3 µM | [3] 8.26 µM | [4] 3.64 µM | [5] 3.34 µM | [6] 1.55 µM

COP(=S)(OC)Oc1ccc([N+](=O)[O-])cc1
active: [2] 2.98 µM | [3] 23.2 µM | [6] 22.1 µM
inactive: [7] | [4] | [5]

O=S(=O)(O)C(F)(F)C(F)(F)C(F)(F)C(F)(F)C(F)(F)C(F)(F)C(F)(F)C(F)(F)F
active: [8] 19.5 µM | [7] 20.4 µM
inactive: [8] | [9] | [10] | [11] | [12] | [2] | [3] | [13] | [14] | [4] | [5] | [6] | [15] | [16] | [17] | [18]

CC1(C)C(C=C(Cl)Cl)C1C(=O)OC(C#N)c1ccc(F)c(Oc2ccccc2)c1 (stereo not drawn)
active: [2] 49.9 µM | [3] 63.1 µM | [4] 31.3 µM | [6] 49.9 µM
inactive: [1] | [2] | [3] | [4] | [5]

ClC1C(Cl)C(Cl)C(Cl)C(Cl)C1Cl (stereo not drawn)
active: [8] 33.6 µM | [11] 30.5 µM | [12] 16.3 µM and 261 nM | [13] 25.5 µM | [14] 30.3 µM | [15] 20 µM | [16] 28.5 µM | [17] 31.9 µM
inactive: [8] | [9] | [10] | [11] | [7] | [1] | [13] | [14] | [15] | [16] | [17] | [18]

CCOCN(C(=O)CCl)c1c(C)cccc1CC
active: [19] 81.6 µM

O=S1OCC2C(CO1)C1(Cl)C(Cl)=C(Cl)C2(Cl)C1(Cl)Cl (stereo not drawn)
active: [7] 18.7 µM | [1] 14.8 µM | [2] 25.2 µM | [3] 21.4 µM | [4] 19.4 µM | [5] 12 µM | [6] 22.5 µM
inactive: [19] | [20]

CN1CSC(=S)N(C)C1
inactive: [20]

O=C(O)COc1ccc(Cl)cc1Cl
inactive: [1] | [2] | [3] | [4] | [5]

O=C(O)C(F)(F)C(F)(F)C(F)(F)C(F)(F)C(F)(F)C(F)(F)C(F)(F)F
active: [8] 24 µM | [11] 5.95 µM | [7] 89.4 µM
inactive: [8] | [9] | [10] | [11] | [12] | [1] | [2] | [3] | [13] | [14] | [4] | [6] | [15] | [16] | [17] | [18]

Source: PubChem BioAssay (EPA / NIEHS)
